In publication PMC5540273 (PLoS ONE, 2017):

Experiments:
Conditions in all cases: concentration: 1 μM, replicates: in singlicate; n = 1
EPHA7 = tested on: EPHA7
EPHA8 = tested on: EPHA8
EPHB1 = tested on: EPHB1
EPHB2 = tested on: EPHB2
EPHB3 = tested on: EPHB3
EPHB4 = tested on: EPHB4
EPHB6 = tested on: EPHB6
ERBB2 = tested on: ERBB2
ERBB3 = tested on: ERBB3
ERBB4 = tested on: ERBB4
ERK1 = tested on: T1, ERK1
T1 construct: gene MAPK3

ERK2 = tested on: T2, ERK2
T2 construct: gene MAPK1

ERK3 = tested on: T3, ERK3
T3 construct: gene MAPK6

ERK4 = tested on: T4, ERK4
T4 construct: gene MAPK4

ERK5 = tested on: T5, ERK5
T5 construct: gene MAPK7

ERK8 = tested on: T6, ERK8
T6 construct: gene MAPK15

ERN1 = tested on: ERN1
FAK = tested on: T7, FAK
T7 construct: gene PTK2

FER = tested on: FER
FES = tested on: FES
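Also: KINOMEscan kinase panel screen.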

| Structure (SMILES) | %Inh (EPHA7) [%] | %Inh (EPHA8) [%] | %Inh (EPHB1) [%] | %Inh (EPHB2) [%] | %Inh (EPHB3) [%] | %Inh (EPHB4) [%] | %Inh (EPHB6) [%] | %Inh (ERBB2) [%] | %Inh (ERBB3) [%] | %Inh (ERBB4) [%] | %Inh (ERK1) [%] | %Inh (ERK2) [%] | %Inh (ERK3) [%] | %Inh (ERK4) [%] | %Inh (ERK5) [%] | %Inh (ERK8) [%] | %Inh (ERN1) [%] | %Inh (FAK) [%] | %Inh (FER) [%] | %Inh (FES) [%] |
| --- | --- | --- | --- | --- | --- | --- | --- | --- | --- | --- | --- | --- | --- | --- | --- | --- | --- | --- | --- | --- |
| O=C(Nc1ccccc1F)NC1CCN(c2ccnc(Nc3ccc(F)cc3)n2)CC1 [GSK1379800] | 0 | 0 | 17 | 0 | 11 | 8 | 18 | 33 | 3 | 32 | 3 | 0 | 20 | 0 | 0 | 0 | 0 | 0 | 15 | 0 |
| CN1CCN(CCCNc2nccc(-c3c(-c4ccc(F)cc4)nn4cc(C(F)(F)F)ccc34)n2)CC1 [GW621581] | 0 | 15 | 13 | 0 | 0 | 9 | 26 | 0 | 0 | 0 | 0 | 0 | 0 | 5 | 0 | 31 | 0 | 0 | 0 | 0 |
| CN(C)Cc1ccc(-c2ccc3c(Nc4ccc(Oc5ccccn5)cc4)ccnc3c2)o1 [GW567148] | 0 | 13 | 0 | 0 | 30 | 0 | 97.4 | 45 | 98.9 | 0 | 0 | 0 | 0 | 0 | 0 | 23 | 0 | 0 | 20 | 5 |
| Nc1n[nH]c2cnc(-c3ccccc3)cc12 [SB-642124] | 65 | 51 | 19 | 40 | 16 | 18 | 0 | 0 | 0 | 24 | 0 | 0 | 0 | 25 | 0 | 6 | 13 | 0 | 0 | 0 |
| Cl.Cl.NCC(C(=O)Nc1cc(Br)c(-c2ccnc3[nH]ccc23)s1)c1ccccc1 (centres unmarked) [GSK1269851] | 0 | 13 | 0 | 0 | 27 | 42 | 1 | 5 | 0 | 52 | 6 | 0 | 0 | 6 | 0 | 74 | 18 | 0 | 18 | 38 |
| O=C(Nc1cccc(-c2nn3ncccc3c2-c2ccnc(Nc3ccccc3)n2)c1)c1c(F)cccc1F [GSK198271] | 5 | 19 | 18 | 11 | 1 | 6 | 63 | 95.2 | 80 | 100 | 0 | 6 | 0 | 20 | 4 | 0 | 32 | 0 | 45 | 6 |
| C[C@@H](Oc1cc(-n2cnc3cc(-c4ccnc(NCCS(C)(=O)=O)c4)ccc32)sc1C(N)=O)c1ccccc1Cl [GSK907232] | 6 | 23 | 19 | 0 | 10 | 3 | 60 | 0 | 0 | 0 | 0 | 0 | 0 | 19 | 0 | 76 | 0 | 0 | 21 | 0 |
| CCn1c(-c2nonc2N)nc2c(C#CC(C)(C)O)nc(OC[C@H](N)c3ccccc3)cc21 [GSK943949] | 0 | 0 | 8 | 0 | 0 | 0 | 28 | 12 | 0 | 0 | 0 | 3 | 0 | 0 | 0 | 7 | 4 | 0 | 0 | 0 |
| COc1ccc(-c2coc3ccc(-c4nnc(SCc5ccc(OC)c(C(F)(F)F)c5)o4)cc23)cc1 | 19 | 14 | 26 | 24 | 20 | 0 | 16 | 19 | 28 | 21 | 8 | 24 | 0 | 3 | 2 | 2 | 44 | 10 | 0 | 4 |
| CC(C)(C)c1ccc2nccc(Nc3cccc(O)c3)c2c1 [GW856795] | 0 | 56 | 22 | 17 | 57 | 37 | 3 | 88 | 44 | 37 | 0 | 0 | 0 | 0 | 0 | 0 | 66 | 0 | 0 | 0 |
